# Assay results as given in PubChem BioAssay (NCATS).
# Unmarked numbers belong to inactive results. Results filed as inconclusive are left out. Calls of active or inactive are those of the source. The call rests on the fitted dose curve; in most records, active means well fitted inhibition curve with a large enough effect; inconclusive means small, poorly fitted or top-dose-only effect; inactive means flat fitted curve, though single readings scatter.
# Target: Phospholipid hydroperoxide glutathione peroxidase GPX4 (Homo sapiens) (UniProt P36969)
# Test: Primary qHTS Assay for Inhibitors of Recombinant Selenoprotein Glutathione Peroxidase 4 (GPX4) (AID 1845192); further: nearly all actives have a fitted effect of over 65% in size; on activity change, negative = inhibition: on the % scale 0 is the no-effect control and ±100 the full control effect
# Conditions: recombinant GPX4, GR-coupled NADPH fluorescence, 15 min; series mostly up to 50 µM; activity change, negative = inhibition: at the top concentration
# Procedure, shortened: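 NADPH consumption followed by fluorescence at 340/450 nm, t=0 and after 15 min at room temperature. Reaction started with cumene hydroperoxide (0.5 mM final) after 30 min compound–GPX4 preincubation; final 200 nM GPX4, 100 nM GR, 1 mM GSH, 0.5 mM NADPH.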
# Sequence of Phospholipid hydroperoxide glutathione peroxidase GPX4 (Homo sapiens) (P36969 whole entry, looked up): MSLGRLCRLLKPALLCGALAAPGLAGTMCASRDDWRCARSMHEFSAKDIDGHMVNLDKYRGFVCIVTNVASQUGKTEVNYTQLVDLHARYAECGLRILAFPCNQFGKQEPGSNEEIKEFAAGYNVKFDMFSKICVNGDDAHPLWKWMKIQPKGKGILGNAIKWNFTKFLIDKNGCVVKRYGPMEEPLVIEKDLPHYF
SMILES,"activity change, negative = inhibition",Potency,outcome
CC1=CC(=O)[C@@H](O)[C@@]2(C)C1C[C@H]1OC(=O)[C@H](O)[C@@]3(O)[C@@H](C)[C@@H](O)[C@H](O)C2[C@@]13C (stereo partly drawn),-6.08% [at 27.8 µM],,
CN(Cc1cccc(-c2ccncc2)c1)C(=O)Oc1ccc(-c2ccc(C(N)=O)cc2)cc1,3.86%,,
CN(C(=O)C(c1ccccc1)c1ccccc1)[C@H](CN1CC[C@H](O)C1)c1ccccc1,11.3%,,
Fc1cc(F)c2c(c1)C1C=CCC1C(c1cccnc1)N2 (stereo not drawn),-8.5%,,
C/C=C(\C)C(=O)OC1CC2C(CC=C3CC(OC4CC(OC)C(OC5CC(OC)C(OC6CC(OC)C(OC7CC(OC)C(O)C(C)O7)C(C)O6)C(C)O5)C(C)O4)CCC32C)C2(O)CCC(C(C)=O)C12C (stereo not drawn),-1.87% [at 15.3 µM],,
CN=C(NS(=O)(=O)c1ccc(Cl)cc1)N1C[C@H](c2ccccc2)C(c2ccc(Cl)cc2)=N1,-24%,,
COC1CC(O[C@H]2CC[C@@]3(C)C(CCC4C3CC[C@]3(C)C(C5=CC(=O)OC5)CCC43O)C2)OC(C)C1OC1OC(COC2OC(CO)C(O)C(O)C2O)C(O)C(O)C1O (stereo partly drawn),-3.83% [at 15.3 µM],,
C[C@@H]1O[C@@H](OC2CCC3(C=O)C(CCC4C3CCC3(C)C(C5=CC(=O)OC5)C(O)CC43O)C2)[C@H](O)[C@H](O)[C@H]1O[C@@H]1O[C@H](CO)[C@@H](O)[C@H](O)[C@H]1O (stereo partly drawn),4.83% [at 15.3 µM],,
CC12CCC3C(C1)c1c(cc(O)c(C(=O)c4ccccc4)c1OC3(C)C)O2 (stereo not drawn),-17.1% [at 27.8 µM],,
C=C1C(=O)CC2OC2(C)CC2OC(=O)C(=C)C2C(O)C1OC(=O)/C(C)=C\C (stereo not drawn),-17.6% [at 27.8 µM],,
CN1C(=O)[C@@H](Cc2c[nH]c3ccccc23)N=C(c2ccccc2F)c2ccccc21,-8.67%,,
CC(C)[C@H]1OC(=O)[C@H](Cc2ccccc2)N(C)C(=O)[C@@H](C(C)C)OC(=O)[C@H](Cc2ccccc2)N(C)C(=O)[C@@H](C(C)C)OC(=O)[C@H](Cc2ccccc2)N(C)C1=O,-22.4% [at 15.3 µM],,
CC[C@H](O)[C@@H](C)[C@H]1O[C@@H]1C[C@H](C)/C=C/C=C(\C)[C@H]1OC(=O)C[C@H](O)CC[C@@](C)(O)[C@@H](OC(C)=O)/C=C/[C@@H]1C,-0.823%,,
C=C1C2(C)CC3C(C)(O)C4=CC(=O)OC(C)(C)C4=CCC3(C)C13C(=O)OC(C)C3(O)C2=O (stereo not drawn),-2% [at 27.8 µM],,
CC(=O)O[C@H]1C[C@]2(O)[C@@H]3CC[C@@H]4C[C@@H](O)CC[C@]4(C)[C@H]3CC[C@]2(C)[C@H]1c1ccc(=O)oc1,-1.32%,,
CN1CCC2=C(C1)c1ccccc1Cc1ccccc12,,inactive,
C=C(C)C(=O)O[C@H]1[C@@H]2[C@H](C)C(=O)O[C@@H]2C[C@@H](C)[C@@H]2C=CC(=O)[C@]21C,-7.09% [at 27.8 µM],,
CCOc1ccc(Oc2ccc(OCc3cc(F)ccc3F)cc2)c(N)c1,1.71%,,
CCN1C[C@]2(COC)CC[C@H](O)[C@@]34C5C[C@@H]6[C@@H](OC)C[C@@](OC(C)=O)(C5[C@@H]6OC(C)=O)[C@H]([C@H](OC)C23)[C@@H]14 (stereo partly drawn),-1.66% [at 27.8 µM],,
CC(C)[C@H](NC(=O)c1nn(Cc2ccc(F)cc2)c2ccccc12)C(N)=O,-4.59%,,
COC1CCCC(C)OC(=O)Cc2cc(O)cc(O)c2C(=O)C1 (stereo not drawn),1.34% [at 27.8 µM],,
C[C@]12CC[C@H](O)C[C@@H]1CC[C@@H]1[C@@H]2CC[C@]2(C)C(=O)CC[C@@H]12,2.78%,,
CC(=O)OC[C@]12[C@H](OC(C)=O)C(=O)[C@@H]3[C@@H](O)[C@@]14O[C@@]3(C)COC(=O)c1cccnc1[C@@H](C)[C@H](C)C(=O)O[C@@H]([C@H](OC(C)=O)[C@@H]2OC(C)=O)[C@]4(C)O,-10.2% [at 15.3 µM],,
C#C[C@]1(O)CC[C@H]2[C@@H]3CC[C@H]4Cc5nc6nc7ccccc7n6cc5C[C@]4(C)[C@H]3CC[C@@]21C,-8.3%,,
CCCCCn1cc(C(=O)Oc2cccc3cccnc23)c2ccccc21,-3.52%,,
COc1cc(O)c2c(c1)CCC[C@@H](O)[C@H](O)C(=O)/C=C\C[C@H](C)OC2=O,-13% [at 27.8 µM],,
COc1cc(C(=O)N2CC[C@@H](O)[C@@H](N)C2)cc2nc(-c3cc4ccccc4n3CC3CC3)n(C)c12,-12.6%,,
C[C@]12CC[C@H](O)C[C@@H]1CC[C@@H]1[C@@H]2CC[C@]2(C)[C@@H](C3=CC(=O)OC3)CC[C@]12O,0.962% [at 27.8 µM],,
COC(=O)C12C(=O)C(C)(O)C(=O)C1(C)C(C)=CC1C34CCC(OC3=O)C(C)(C)C4CCC12C (stereo not drawn),-10.2% [at 27.8 µM],,
CN1Cc2c(ccc3c2OCO3)[C@@H]2[C@H]1c1cc3c(cc1C[C@@H]2O)OCO3,,,inactive [at 27.8 µM]

# Target: Luciferin 4-monooxygenase (Photinus pyralis) (UniProt P08659)
# Test: Primary firefly luciferase (FLuc) qHTS assay for identification of artifact compounds. (AID 1845220); further: nearly all actives have a fitted effect of over 60% in size;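 on activity change, negative = inhibition: plate controls were DMSO vehicle for no effect and no enzyme for full effect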
# Conditions: purified firefly luciferase, luminescence, 5 min; series mostly up to 54.1 µM; activity change, negative = inhibition: at the top concentration
# Procedure, shortened: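 Compounds sat 15 min at room temperature with 10 uM luciferin and 10 uM ATP (pH 7.6 Tris acetate). Firefly luciferase (10 nM final) was then added, and luminescence was read 5 min later. Data normalized to no-enzyme and DMSO controls were Hill-fitted.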
SMILES,outcome,"activity change, negative = inhibition [%]"
CC1=CC(=O)[C@@H](O)[C@@]2(C)C1C[C@H]1OC(=O)[C@H](O)[C@@]3(O)[C@@H](C)[C@@H](O)[C@H](O)C2[C@@]13C (stereo partly drawn),inactive,
CN(Cc1cccc(-c2ccncc2)c1)C(=O)Oc1ccc(-c2ccc(C(N)=O)cc2)cc1,,-11.6
CN(C(=O)C(c1ccccc1)c1ccccc1)[C@H](CN1CC[C@H](O)C1)c1ccccc1,inactive,
